Experiment [1] can be described thus: Viability qHTS for spleen associated tyrosine kinase inhibitor (SYKi) naive MV4-11 cells (AID 1963823). Note: nearly all actives have a fitted effect of over 40% in size. As to conditions: MV4-11 AML viability, CellTiter-Glo luminescence, 72 h; series mostly up to 45 µM. In a few lines: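 CellTiter-Glo luminescence, 10 min room-temperature incubation, gave viability. Cells: naive MV4-11 (500/well), treated 72 hr at 37 C, 5% CO2.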

A short description of experiment [2]: Viability qHTS for spleen associated tyrosine kinase inhibitor (SYKi) drug resistant MV4-11 cells (AID 1963824). Note: nearly all actives have a fitted effect of over 35% in size. As to conditions: SYKi-resistant MV4-11 viability, CellTiter-Glo, 72 h; series mostly up to 45 µM. In a few lines:
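SYK inhibitor-resistant MV4-11 AML cells, 500 per well, added to predispensed compounds and incubated 72 hr at 37 C, 5% CO2. Viability measured by CellTiter-Glo luminescence after 10 min at room temperature.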
In general terms: qHTS replaces the single test concentration by a dilution series.

A short description of experiment [3]: Quantitative highthroughput screen to assess conditional lethalithy of NOMO1 cells grown in RPMI1640 with untreated serum (RPMI+s) (AID 1963876).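 For Viability: 100% = DMSO wells and 0% = empty wells without cells.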 Note: nearly all actives have a fitted effect of over 35% in size. Particulars: NOMO1 AML cells in RPMI+serum, CellTiter-Glo viability, 48 h; series mostly up to 45.8 µM. In a few lines: (§1)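 Each medium arm—HPLM with 10% dialyzed FBS, or RPMI1640 with 5 mM glucose and 10% untreated or dialyzed FBS—was screened against an 11-point, 3-fold compound titration for 48 h at 37 °C, with CellTiter-Glo luminescence as endpoint.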
In general terms: In ATP-based viability assays light output follows the ATP content of the culture.

A short description of experiment [4]: Quantitative highthroughput screen to assess conditional lethalithy of NOMO1 cells grown in RPMI1640 with dialyzed fetal bovine serum (RPMI+ds) (AID 1963877).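 For Viability: 100% = DMSO control wells and 0% = empty wells.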 Note: nearly all actives have a fitted effect of over 30% in size. As to conditions: NOMO1 in RPMI+dialyzed FBS viability, ATP luminescence, 48 h; series mostly up to 45.8 µM. The essentials:
as §1

Experiment [5] can be described thus: Quantitative highthroughput screen to assess conditional lethalithy of NOMO1 cells grown in Human Plasma-Like Medium with dialyzed fetal bovine serum (HPLM+ds) (AID 1963878).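 For Viability: 100% = DMSO wells and 0% = empty wells on each plate.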 Note: nearly all actives have a fitted effect of over 35% in size. Particulars: NOMO1 AML cells in HPLM+ds, CellTiter-Glo viability, 48 h; series mostly up to 45.8 µM. In a few lines:
as §1

The nature of experiment [6]: Quantitative highthroughput screen to assess conditional lethalithy of P12 Ichikawa cells grown in Human Plasma-Like Medium with dialyzed fetal bovine serum (HPLM+ds) (AID 1963879). Note: nearly all actives have a fitted effect of over 35% in size. As to conditions: ATP luminescence, 48 h; Potency: viability; series mostly up to 45.8 µM. The essentials: as §1
Experiment [7] is described as follows: Quantitative highthroughput screen to assess conditional lethalithy of P12 Ichikawa cells grown in RPMI1640 with untreated serum (RPMI+s) (AID 1963881).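 For Viability: 100% = DMSO wells and 0% = empty wells without cells.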 Note: nearly all actives have a fitted effect of over 35% in size. Particulars: ATP luminescence, 48 h; Potency: viability; series mostly up to 45.8 µM. The essentials: as §1
Experiment [8] in a line: Quantitative highthroughput screen to assess conditional lethalithy of SEM cells grown in Human Plasma-Like Medium with dialyzed fetal bovine serum (HPLM+ds) (AID 1963882). Note: nearly all actives have a fitted effect of over 35% in size. Particulars: SEM B-ALL cells in HPLM+ds, CellTiter-Glo viability, 48 h; series mostly up to 45.8 µM. In a few lines: as §1
Experiment [9] in a line: Quantitative highthroughput screen to assess conditional lethalithy of SEM cells grown in RPMI1640 with unreated serum (RPMI+s) (AID 1963883).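 For Viability: 100% = DMSO wells and 0% = empty wells without cells.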 Note: nearly all actives have a fitted effect of over 35% in size. Particulars: SEM B-ALL cells, CellTiter-Glo viability, 48 h; series mostly up to 45.8 µM. The essentials: as §1
The nature of experiment [10]: Quantitative highthroughput screen to assess conditional lethalithy of SEM cells grown in RPMI1640 with dialyzed fetal bovine serum (RPMI+ds) (AID 1963884).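 For Viability: 100% = DMSO control wells and 0% = empty wells without cells.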 Note: nearly all actives have a fitted effect of over 35% in size. As to conditions: SEM B-ALL cells, RPMI+dialyzed FBS, CellTiter-Glo viability, 48 h; series mostly up to 45.8 µM. In a few lines: as §1
The nature of experiment [11]: Cellular viability qHTS for adrenocortical cancer (ACC) cell line SW-13 (AID 1963989).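 For activity (max response): cells grown in serum-free medium with ITS supplement; % is set by controls: 0 for no effect and ±100 for the full control effect.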 Note: nearly all actives have a fitted effect of over 65% in size. As to conditions: SW-13 ACC cells viability, CellTiter-Glo, 48 h; activity (max response): stronger effect = lower value. In a few lines:
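Viability was read as CellTiter-Glo luminescence after 48 h compound treatment (up to 46 uM final) of SW-13 cells grown serum-free; titration curves were fit with a four-parameter logistic model to give IC50 and efficacy.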

A short description of experiment [12]: Quantitative highthroughput screen to assess conditional lethalithy of P12 Ichikawa cells grown in RPMI1640 with dialyzed fetal bovine serum (RPMI+ds) (AID 1963880).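 For Viability: 100% = DMSO wells and 0% = empty wells on each plate.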 Note: nearly all actives have a fitted effect of over 35% in size. As to conditions: ATP luminescence, 48 h; Potency: P12-Ichikawa viability; series mostly up to 45.8 µM. In a few lines: as §1
The nature of experiment [13]: Cellular viability qHTS for adrenocortical cancer (ACC) cell line NCI-H295R (AID 1963990).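 For activity change, negative = viability loss: 0% = DMSO only wells and -100% = full killing with cytotoxic reference compound.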 Note: nearly all actives have a fitted effect of over 60% in size. As to conditions: CellTiter-Glo ATP luminescence, 48 h; series mostly up to 46.1 µM. In a few lines: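 CellTiter-Glo ATP luminescence, read 48 h after compound addition, measured viability of NCI-H295R adrenocortical cells grown serum-free with ITS. Final concentrations spanned up to 46 uM. Data normalized to DMSO and doxorubicin, fitted for IC50 and maximal response.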

The structures appear in SMILES notation. Several values for one entry are separate records, joined by “and”; a condition that tells them apart may be missing. Equal values may be shown once. Records with an inconclusive call do not appear. A structure can be active in one record and inactive in another. Activity calls are given as the source filed them. Calls come from the whole dose curve; as a rule, active = well fitted curve in the direction sought with a large enough effect; inconclusive = small, poorly fitted or top-dose-only effect, or another doubt; inactive = no such curve, though single readings can be large; an effect the other way counts as inactive or inconclusive. Bridge positions count the residues as written; N and C are the ends. Square brackets hold non-standard residues; d marks the D form. Peptide text beside a SMILES is read from it. * marks the point of attachment. ξ: configuration not given here. Octanoyl(6-Me) = CCC(C)CCCCC(=O)*; ξThr(3R) = C[C@@H](O)C(N)C(=O)O; dDab = NCC[C@@H](N)C(=O)O; Dab = NCC[C@H](N)C(=O)O
Potency is the fitted concentration of half-maximal effect.

Take `CN1CCC(=C2c3ccccc3CC(=O)c3sccc32)CC1`: the Potency in experiment [1] is 26.3 µM (active); in [2], 23.7 µM (active) and 20.9 µM (active). Further, the Potency entry in [3], in experiment [4], in experiment [5], in experiment [6], in [7] and in [8] was “inactive” in each case. Moreover, the Potency result in experiment [9] and in experiment [10] was “inactive” in each case. Moreover, the activity (max response) in experiment [11] was -6.42% (inactive) and -1.59% (inactive).

Consider `COc1cc2c(Oc3ccc(NC(=O)C4(C(=O)Nc5ccc(F)cc5)CC4)cc3F)ccnc2cc1OCCCN1CCOCC1`, for which the Potency result was “inactive and 2.6 nM (active)” in experiment [1]; 0.0037 µM (active) in experiment [2]; 11.8 µM (active) in experiment [3]; 5.9 µM (active) in experiment [4]; 13.2 µM (active) in [5]; 1.48 µM (active) in experiment [6]. The Potency was 1.66 µM (active) in experiment [12], 2.35 µM (active) in experiment [7], 3.16 µM (active) in experiment [11] and 2.82 µM (active) in experiment [13].

For `COc1cc(N2CCC(O)CC2)ccc1Nc1cc(Nc2ccccc2S(=O)(=O)C(C)C)c2cc[nH]c2n1`, the Potency is 16.4 µM (active) and 10.5 µM (active) in experiment [1]; 20.6 µM (active) and 14.8 µM (active) in experiment [2]. The Potency result in [3], in experiment [4], in experiment [5], in [6], in experiment [12] and in experiment [7] was “inactive” throughout. In [13], the Potency result is “inactive”. Besides, the activity (max response) in experiment [11] is -1.42% (inactive).

`COCCNCCCn1c(C(=O)CF)c(-c2ccc(C)cc2)c2c(N)ncnc21`: the Potency in [1] is 4.17 µM (active); in experiment [2], 6.61 µM (active); in [8], 11.8 µM (active); in experiment [9] it was 0.166 µM (active); in [10] it was 0.743 µM (active). The Potency entry in experiment [3], in [4], in experiment [5], in [6], in experiment [12] and in experiment [13] was “inactive” in each case. In [11], the activity (max response) is 7.79% (inactive).

As to `CC[C@@H](C)[C@H](NC(=O)[C@H](CC1CCCCC1)NC(=O)c1ccno1)C(=O)N1CCC2(CCc3ccccc32)CC1`, the Potency in [1] is 13 µM (active); in [2] it was 18.4 µM (active). Further, the Potency entry in experiment [3], in experiment [4], in experiment [5], in experiment [6], in experiment [12] and in experiment [7] was “inactive” in each case. The Potency result in experiment [13] is “inactive”. In addition, the activity (max response) in experiment [11] was -1.23% (inactive).

On to `CC(C)C[C@@H](N)[C@H](O)C(=O)N[C@H](C(=O)N[C@H](C(=O)N[C@@H](CC(=O)O)C(=O)O)C(C)C)C(C)C`, for which the Potency entry in experiment [1], in [2], in experiment [3], in experiment [4], in experiment [5] and in experiment [6] was “inactive” throughout. In addition, the Potency result in experiment [12], in [9] and in experiment [13] was “inactive” in each case. In addition, the activity (max response) in experiment [11] was -8.42% (inactive).

Take `COCCCN1CCC(NC(=O)c2cc(Cl)c(N)c3c2OCC3)CC1`: the Potency result in experiment [1], in experiment [2], in experiment [3], in experiment [4], in experiment [5] and in experiment [6] was “inactive” in each case. The Potency entry in experiment [8], in [9], in [10] and in experiment [13] was “inactive” in each case. In addition, in experiment [7], the Potency is 18.7 µM (active). Besides, the activity (max response) in experiment [11] was 15.7% (inactive) and -2.89% (inactive).

For `N#Cc1c(C2CCNCC2)cc(-c2c(O)cccc2OCC2CC2)nc1N`, the Potency is 5.9 µM (active) in [1], 6.61 µM (active) in experiment [2], 28.2 µM (active) in [11] and 11.2 µM (active) in experiment [13]. The Potency entry in experiment [3], in experiment [4], in experiment [5], in experiment [6], in experiment [12] and in [7] was “inactive” in each case.

For `C[C@@H]1COCCN1c1cc(C2(S(C)(=N)=O)CC2)nc(-c2ccnc3[nH]ccc23)n1` (stereo partly specified), the Potency in experiment [1] is 1.48 µM (active); in experiment [2], 1.18 µM (active) and 2.59 µM (active); in experiment [3], 4.67 µM (active); in [4] it was 2.95 µM (active); in [5], 1.17 µM (active); in experiment [6] it was 4.17 µM (active). The Potency in experiment [12] is 2.95 µM (active); in [7], 4.67 µM (active); in experiment [9], 1.17 µM (active); in experiment [13], 3.98 µM (active).

`OCc1ccc(-c2ccc(-c3ccc(CO)s3)o2)s1`: the Potency in experiment [1] was 1.18 µM (active); in experiment [2] it was 0.833 µM (active). For the same compound, the Potency entry in experiment [3], in experiment [4], in experiment [5], in experiment [6], in experiment [7] and in [8] was “inactive” in each case. The Potency result in experiment [9] and in [10] was “inactive” throughout. The activity (max response) in experiment [11] is -9.77% (inactive).

Consider `O=c1cc(-c2cccc3c2Sc2ccccc2S3)oc(N2CCOCC2)c1`, for which the Potency in experiment [1] is 6.51 µM (active) and 16.6 µM (active); in experiment [2] it was 5.8 µM (active) and 9.34 µM (active); in experiment [11], 28.2 µM (active); in experiment [13] it was 25.1 µM (active). Further, the Potency entry in experiment [3], in [4], in experiment [5], in experiment [6], in experiment [12] and in experiment [8] was “inactive” each time. Moreover, the Potency result in experiment [9] and in experiment [10] was “inactive” in each case.

For `CCCCCN(C)CCC(O)(P(=O)(O)O)P(=O)(O)O`, the viability (% of control) in experiment [1] was 73% [at 4.97 µM] (inactive). In addition, the viability, % of control in experiment [2] is 78.4% [at 4.97 µM] (inactive). Also, the Potency entry in experiment [3], in experiment [4], in experiment [5], in experiment [6], in experiment [12] and in experiment [7] was “inactive” each time. In addition, in [10], the Potency result is “inactive”. Besides, the activity change, negative = viability loss in experiment [13] is -3.37% [at 3.81 µM] (inactive).

Regarding `O=C(Nc1ccccc1Br)N[C@@H]1CCN(c2ccc(C(F)(F)F)cn2)C1`, the Potency in experiment [1] is 14.8 µM (active); in [2], 23.5 µM (active). Moreover, the Potency entry in [3], in experiment [4], in [5], in [6], in experiment [12] and in experiment [8] was “inactive” throughout. Besides, the Potency result in experiment [9], in [10] and in [13] was “inactive” each time.

For `CCC(C)CCCCC(=O)N[C@@H](CCN)C(=O)NC(C(=O)N[C@H](CCN)C(=O)N[C@@H]1CCNC(=O)C([C@@H](C)O)NC(=O)[C@@H](CCN)NC(=O)[C@@H](CCN)NC(=O)[C@@H](CC(C)C)NC(=O)[C@H](Cc2ccccc2)NC(=O)[C@H](CCN)NC1=O)[C@@H](C)O` (stereo partly drawn) ({Octanoyl(6-Me)}-[Dab][ξThr(3R)][dDab][dDab][Dab]F[dL][dDab][dDab][ξThr(3R)]; lactam 4-C), the Potency result in experiment [1], in [2], in experiment [3], in [4], in experiment [5] and in experiment [6] was “inactive” each time. The Potency result in [7], in experiment [8], in [9], in [10] and in [13] was “inactive” each time. In addition, the activity (max response) in experiment [11] is 3.16% (inactive).
